Screening results: PubChem BioAssay, The Scripps Research Institute Molecular Screening Center
A selection: hits, their analogues and other compounds. The true share with any hit is near 0.9%.
SRC1 TRFRET art – TR-FRET detection interference compounds, primary screen, artefact control for PPARgamma SRC-1 recruitment agonists, biochemical, TR-FRET emission ratio. actives 0.34% (n = 99,000). AID 1051, 2008. TR-FRET detection artefact counter-screen; hits give high values. TR-FRET ratio at 8 µM; in the data active = TR-FRET ratio above about 2300
PPARg SRC1 recr – PPARgamma agonists recruiting SRC-1 coactivator, primary screen, biochemical | Peroxisome proliferator-activated receptor gamma (Homo sapiens), P37231 | PPARgamma-SRC-1 coactivator recruitment biochemical assay | activation, % at 8 µM | actives 0.41% (n = 200,000); in the data active = activation above about 19%;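 note: 0% = DMSO and 100% = reference agonist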
Target sequence (P37231 whole entry, looked up): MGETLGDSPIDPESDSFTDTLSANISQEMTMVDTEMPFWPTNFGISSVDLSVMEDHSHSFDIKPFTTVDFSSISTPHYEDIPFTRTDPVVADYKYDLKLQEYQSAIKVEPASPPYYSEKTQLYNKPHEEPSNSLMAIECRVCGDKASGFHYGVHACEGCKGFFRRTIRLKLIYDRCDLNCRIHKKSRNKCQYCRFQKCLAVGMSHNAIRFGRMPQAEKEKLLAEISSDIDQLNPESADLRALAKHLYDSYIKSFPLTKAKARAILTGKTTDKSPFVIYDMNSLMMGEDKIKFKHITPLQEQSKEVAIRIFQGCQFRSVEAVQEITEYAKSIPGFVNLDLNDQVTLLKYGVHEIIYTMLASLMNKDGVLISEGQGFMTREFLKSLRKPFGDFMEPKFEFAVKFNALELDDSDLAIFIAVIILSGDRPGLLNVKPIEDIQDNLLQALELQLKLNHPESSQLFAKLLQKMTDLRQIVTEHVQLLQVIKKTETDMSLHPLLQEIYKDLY
PPARg SRC-2 ag – agonists of PPARg-SRC-2 recruitment, primary screen, biochemical, HTS | PPARgamma LBD-SRC-2 recruitment | actives 0.34% (n = 200,000) | activation, % at 8 µM | Peroxisome proliferator-activated receptor gamma (Homo sapiens), P37231; in the data active = activation above about 22%;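 note: 0% = vehicle and 100% = reference agonist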
TR-FRET SRC-2 ct – TR-FRET signal artefacts, primary screen, artefact control for PPARgamma SRC-2 agonist project, biochemical. TR-FRET artefact counter-screen; hits give high values. TR-FRET ratio at 8 µM. actives 0.4% (n = 200,000). AID 1049, 2008
PPARg SRC3 recr – PPARgamma agonists recruiting SRC-3 coactivator, primary screen, biochemical. activation, % at 8 µM. Peroxisome proliferator-activated receptor gamma (Homo sapiens), P37231. actives 0.26% (n = 200,000). biochemical PPARgamma/SRC-3 coactivator recruitment assay. AID 731, 2007; in the data active = activation above about 23%;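 note: 0% = DMSO and 100% = reference agonist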
SRC3 TRFRET art – TR-FRET detection interference compounds, artefact control for PPARgamma SRC-3 recruitment agonists, biochemical, TR-FRET ratio; TR-FRET artefact counter-screen, PPARgamma/SRC-3 format; hits give high values; TR-FRET ratio at 8 µM; actives 0.39% (n = 99,000)
Active calls of the source: *; . = no result given. Cut-off read from the data, not from the text of the source, unless noted: active = TR-FRET ratio above about 2000; inactive = the rest.

SMILES	SRC1 TRFRET art	PPARg SRC1 recr	PPARg SRC-2 ag	TR-FRET SRC-2 ct	PPARg SRC3 recr	SRC3 TRFRET art
CCc1ccc(C(CNC(=O)c2ccc3c(=O)n(-c4ccccc4F)c(=S)[nH]c3c2)N(C)C)cc1 (stereo not drawn)	1940	7.5	11.9	1516	0.3	1646
CNC(=S)N1N=C(c2ccccc2)CC1c1ccc(OC)c(OC)c1 (stereo not drawn)	2320*	16.5	15.2	1694	7.0	1736
Cc1cccc(Cn2c(C)nc3c(N)c(C)c(C)cc32)c1	1989	-0.9	-6.8	1547	7.2	1427
CC1=NNC(=O)C1CC(=O)N/N=C(\C)c1ccco1 (stereo not drawn)	2343*	2.1	5.8	1775	2.0	1454
Cc1ccc(-n2cc(CNC(C)c3cnn(C)c3C)c(-c3ccc(F)cc3)n2)cc1 (stereo not drawn)	1901	11.5	2.9	1552	-1.4	1631
Cc1c(N=Nc2ccc(O)cc2)c(=O)n(-c2ccccc2)n1C	2013	12.5	3.1	1632	3.2	2164*
COc1cc(OC)cc(C(=O)NCC(=O)OCC(=O)c2ccc3c(c2)-c2ccccc2C3)c1	2143	7.7	6.8	2065*	5.3	2602*
Cc1ccc2cccc(S(=O)(=O)N3CCCc4ccccc43)c2n1	1990	6.9	-2.0	1507	3.0	1660
COc1ccc(C2CC(c3cccs3)=NN2C(=O)COC(=O)C2CCCCC2)cc1OC (stereo not drawn)	2074	3.2	8.8	1638	6.0	1612
COc1ccc(-c2cn3c(C)c(C(=O)Nc4ccncc4)sc3n2)cc1	.	1.0	1.1	1516	-14.7	.
Cc1ccc2sc3ccc(NC(=O)c4ccccc4Cl)cc3c(=O)c2c1	.	0.0	13.1	2846*	11.1	.
O=C(c1ccc(COc2ccccc2Br)cc1)N1CCCCCC1	1483	-1.1	4.8	1545	4.2	1779
S=C(Nc1ccc2c(c1)OCO2)N1CCN(Cc2ccco2)CC1	1890	-2.9	-4.1	1608	-2.8	1684
Cc1nc(SCC(=O)Nc2ccc(F)cc2)c2oc3ccccc3c2n1	.	30.1*	1.5	1446	4.5	.
Cc1nn(CCc2nc(-c3ccco3)cs2)c2[nH]c(=O)cc(C(F)(F)F)c12	1614	9.0	8.5	1605	-1.2	2055*
O=C(C1CCN(S(=O)(=O)c2cccc3cccnc23)CC1)N1CCN(c2ccc(Cl)cc2)CC1	.	2.6	-3.4	1529	4.8	.
Cc1nc(SCC(=O)c2ccc(Cl)s2)c2oc3ccccc3c2n1	.	18.7*	-0.3	1533	-8.6	.
Cn1ccnc1C1CCCCN1C(=O)c1cc(COc2ccc(F)cc2Cl)on1 (stereo not drawn)	1803	2.9	4.8	1703	6.1	1458
COc1ccc(C(=O)NCCSc2ccccc2)cc1	1905	6.3	11.4	1445	4.0	1629
CC/C(=N\NC(=O)c1cccnc1)c1ccc2c(c1)OCCO2	1936	-3.0	-1.1	1717	1.5	1693
N#Cc1c(NC(=O)c2ccccc2Cl)n(Cc2ccccc2)c2nc3ccccc3nc12	1811	20.6*	13.2	1663	62.1*	1498
Nc1ccc2oc(-c3ccc4nc[nH]c4c3)nc2c1	.	-4.2	0.7	1494	3.3	.
COCCNC(=O)CSc1nnc(-c2ccccc2)c(-c2ccccc2)n1	1965	-0.5	5.6	1780	-0.8	1349
NC(=O)NCCN1CCN(c2ncc(C(F)(F)F)cc2Cl)CC1	1681	9.8	1.9	1624	1.0	1798
COc1ccc(C(=O)Nc2nc3c(s2)CCCC3)cc1S(=O)(=O)N1CCCc2ccccc21	2068	1.1	9.5	1754	5.2	2089*
SMILES	SRC1 TRFRET art	PPARg SRC1 recr	PPARg SRC-2 ag	TR-FRET SRC-2 ct	PPARg SRC3 recr	SRC3 TRFRET art
CNC(=S)N1N=C(c2ccc(C)cc2)CC1c1cc(OC)ccc1OC (stereo not drawn)	2589*	10.8	4.6	1638	5.6	2547*
CCCn1c(N)c(N(CCOC)C(=O)/C=C/c2ccc(C(=O)OC)cc2)c(=O)[nH]c1=O	1630	-1.6	1.1	1546	1.9	1696
CCOc1cccc(C(=O)Nc2nc(-c3ccc(S(=O)(=O)N4CCOCC4)cc3)cs2)c1	.	14.0	18.1	2173*	19.4	.
CSc1ccccc1-c1nnc(-c2ccc(Cl)cc2Cl)o1	.	1.9	3.5	1526	7.0	.
O=C(c1ccccc1)c1ccc2nc(-c3ccc(NC(=O)c4ccccc4Br)cc3)[nH]c2c1	.	8.6	-0.5	2003*	7.8	.
CC(C)(C)NC(=O)CSc1nnc(-c2ccco2)n1Cc1ccco1	1846	4.7	13.0	2029*	2.8	1540
